{
  "source": "PubChem BioAssay AID651658",
  "about": "(Broad Institute, 2012)",
  "note": "Among all 340,000 compounds or so, about 5,100 (1.5%) were called active.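 Rule for the calls: active = mean Tm shift, scaled 0 neutral to 100 positive control, at about 1.3% or above, every replicate too (limit read from the data); inconclusive = no clear call, values can overlap the other calls; inactive = the rest.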 Only a selection was taken, and actives are over-represented in it overall.",
  "data": [
    {"molecular_target": "Fibroblast growth factor 22 (Homo sapiens) (UniProt Q9HCT0)", "sequence (Q9HCT0 whole entry, looked up)": "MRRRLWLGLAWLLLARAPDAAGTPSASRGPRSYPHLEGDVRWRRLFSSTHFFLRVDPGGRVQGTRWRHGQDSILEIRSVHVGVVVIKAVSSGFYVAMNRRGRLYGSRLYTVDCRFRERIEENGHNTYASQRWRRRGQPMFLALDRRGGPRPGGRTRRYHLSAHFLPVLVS", "test": "binders of human FGF22 protein, primary screen, FGF22 synaptogenesis inhibitor project, biophysical, thermal shift, single point (AID 651658)", "conditions": "recombinant FGF22 thermal shift, SYPRO orange fluorescence; at 9.99 µM; active compounds read high; percent of sucrose octasulfate shift, DMSO zero", "values": [
      {"molecule": "CO[C@@H]1CN(C)C(=O)c2cc(NC(=O)C3CCCC3)ccc2OC[C@@H](C)N(C(=O)Nc2ccc(C(F)(F)F)cc2)C[C@H]1C", "activity (Tm shift, normalised)": "-0.774% (inactive)"},
      {"molecule": "C[C@H](CO)N1C[C@H](C)[C@@H](CN(C)C(=O)Nc2ccc3c(c2)OCO3)Oc2ccc(NS(=O)(=O)c3ccc(Cl)cc3)cc2C1=O", "activity (Tm shift, normalised)": "0.554% (inactive)"},
      {"molecule": "O=C(c1cccnc1)N1CC2(C1)[C@@H](c1ccccc1)[C@H](CO)N2C(=O)C1CCC1", "activity (Tm shift, normalised)": "-0.239% (inactive)"},
      {"molecule": "COc1cc([N+](=O)[O-])ccc1NC(=O)CN1CCCC1", "activity (Tm shift, normalised)": "1.49% (active)"},
      {"molecule": "COC(=O)C1=C(N)Oc2cc(C)[nH]c(=O)c2C1c1ccc(Cl)cc1", "note": "(configuration not stated)", "activity (Tm shift, normalised)": "-0.032% (inactive)"},
      {"molecule": "Cc1nn(-c2ccccc2)c(Cl)c1/C=C/C(=O)c1ccc(O)cc1", "activity (Tm shift, normalised)": "-0.458% (inactive)"},
      {"molecule": "C[C@H](CO)N1C[C@H](C)[C@@H](CN(C)Cc2cccnc2)Oc2cc(C#CC3CC3)ccc2S1(=O)=O", "activity (Tm shift, normalised)": "-0.495% (inactive)"},
      {"molecule": "CNS(=O)(=O)c1ccc(C(=O)NCC(=O)NCCc2ccc3c(c2)OCCO3)cc1", "activity (Tm shift, normalised)": "0.051% (inactive)"},
      {"molecule": "O=C(c1cccnc1)N1C[C@H]2[C@@H](c3ccccc31)[C@@H](CO)N2C(=O)Nc1ccccc1F", "activity (Tm shift, normalised)": "-0.686% (inactive)"},
      {"molecule": "C[C@H]1CN([C@@H](C)CO)C(=O)c2cc(-c3ccncc3)cnc2O[C@H]1CN(C)C(=O)c1cccc(F)c1", "activity (Tm shift, normalised)": "-0.103% (inactive)"},
      {"molecule": "O=C(Nc1ccc(Cl)cc1)Nc1ccc(Oc2cccnc2)nc1", "activity (Tm shift, normalised)": "0.04% (inactive)"},
      {"molecule": "COc1ccc2c3c(n(C)c2c1)[C@H](CO)N(Cc1ccccc1)CC31CN(C(=O)c2ccccc2F)C1", "activity (Tm shift, normalised)": "-0.032% (inactive)"},
      {"molecule": "O=C(NCCN1CCOCC1)c1ccc2c(c1)N(Cc1cccc(Cl)c1)C(=O)c1ccccc1S2(=O)=O", "activity (Tm shift, normalised)": "-0.426% (inactive)"},
      {"molecule": "Cc1ccc(NC(=O)O/N=C/c2cccc([N+](=O)[O-])c2)cc1", "activity (Tm shift, normalised)": "1.7% (active)"},
      {"molecule": "O=C(c1ccccc1F)N1CC(=O)N2[C@H](C1)[C@H](c1ccc(-c3ccc(F)cc3)cc1)[C@@H]2CO", "activity (Tm shift, normalised)": "1.26% (active)"},
      {"molecule": "C[C@@H](NC(=O)C[C@H]1CC[C@@H](NC(=O)Cc2ccccn2)[C@@H](CO)O1)c1ccccc1", "activity (Tm shift, normalised)": "-0.123% (inactive)"},
      {"molecule": "CC(=O)c1ccccc1OCc1ccc(C(=O)c2ccccc2)cc1", "activity (Tm shift, normalised)": "-0.1% (inactive)"},
      {"molecule": "CCC(C)(C)NC(=O)C(c1ccc(OC)cc1)N(C(=O)CCC(=O)Nc1cc(C)on1)c1ccc(OC)cc1OC", "note": "(configuration not stated)", "activity (Tm shift, normalised)": "0.006% (inactive)"},
      {"molecule": "Cc1ccccc1S(=O)(=O)N[C@H]1CC[C@@H](CCn2cc(Cc3ccccc3)nn2)O[C@H]1CO", "activity (Tm shift, normalised)": "-0.039% (inactive)"},
      {"molecule": "O=C(CSc1nn(-c2ccc(F)cc2)c(=S)s1)NC1CCS(=O)(=O)C1", "note": "(configuration not stated)", "activity (Tm shift, normalised)": "0.458% (inactive)"},
      {"molecule": "O=C(C[C@H]1C=C[C@H](NC(=O)CC2CC2)[C@H](CO)O1)NCc1ccc(Cl)cc1", "activity (Tm shift, normalised)": "-0.113% (inactive)"},
      {"molecule": "Cc1noc(C)c1S(=O)(=O)Nc1ccc2c(c1)C(=O)N([C@@H](C)CO)C[C@@H](C)[C@H](CN(C)C(=O)NC(C)C)OCCCC[C@@H](C)O2", "activity (Tm shift, normalised)": "-0.227% (inactive)"},
      {"molecule": "c1cc(-c2ccc3[nH]ccc3c2)n2ccnc2c1", "activity (Tm shift, normalised)": "43.4% (active)"},
      {"molecule": "CC(C)=CCc1ccc(O)c(=O)cc1C(C)C", "activity (Tm shift, normalised)": "43.3% (active)"},
      {"molecule": "C[C@@H]1CCCCO[C@@H](CN(C)C(=O)NC2CCCCC2)[C@H](C)CN([C@H](C)CO)C(=O)c2cc(NS(=O)(=O)c3ccc(Cl)cc3)ccc2O1", "activity (Tm shift, normalised)": "0.906% (inactive)"},
      {"molecule": "CCCNC(=O)C[C@@H]1CC[C@H]2[C@@H](COC[C@@H](O)CN2Cc2ccccc2F)O1", "activity (Tm shift, normalised)": "0.109% (inactive)"},
      {"molecule": "COc1cccc(-c2ccc(CC[C@H]3O[C@H]4CC[C@@H](CO)O[C@H]4C[C@@H]3NS(C)(=O)=O)cc2)c1", "activity (Tm shift, normalised)": "-0.835% (inactive)"},
      {"molecule": "C[C@@H]1CN([C@H](C)CO)C(=O)c2cc(NS(=O)(=O)c3ccccc3)ccc2O[C@@H](C)CCCCO[C@H]1CN(C)S(=O)(=O)c1ccc(Cl)cc1", "activity (Tm shift, normalised)": "-0.893% (inactive)"},
      {"molecule": "COc1ccc(Cc2nc3ccc(C(=O)N4CCC(N(C)C)C4)cc3o2)cc1", "note": "(configuration not stated)", "activity (Tm shift, normalised)": "-0.031% (inactive)"},
      {"molecule": "Cc1ccc(S(=O)(=O)N(C)C[C@@H]2Oc3c(NC(=O)C4CC4)cccc3C(=O)N([C@H](C)CO)C[C@@H]2C)cc1", "activity (Tm shift, normalised)": "0.051% (inactive)"},
      {"molecule": "CC[N+]1(CC)CC2=Cc3ccccc3CC2C1", "note": "(configuration not stated)", "activity (Tm shift, normalised)": "43.3% (active)"},
      {"molecule": "C[C@H](CO)N1C[C@H](C)[C@H](CN(C)Cc2ccncc2)Oc2ncc(C#CCC3CCCCC3)cc2C1=O", "activity (Tm shift, normalised)": "-0.367% (inactive)"},
      {"molecule": "COc1cccc(S(=O)(=O)N[C@@H]2CC[C@@H](CCNC(=O)Cc3ccncc3)O[C@H]2CO)c1", "activity (Tm shift, normalised)": "0.19% (inactive)"},
      {"molecule": "O=C(c1cccnc1)N1CCCCN2[C@@H](CO)[C@H](c3ccc(C#Cc4ccccc4)cc3)[C@@H]2C1", "activity (Tm shift, normalised)": "-0.469% (inactive)"},
      {"molecule": "C[C@H]1CN([C@@H](C)CO)S(=O)(=O)c2ccc(-c3ccccc3F)cc2O[C@H]1CN(C)C(=O)C1CC1", "activity (Tm shift, normalised)": "0.047% (inactive)"},
      {"molecule": "O=C(NCCc1ccccc1)c1c[nH]c2ccc(F)cc2c1=O", "activity (Tm shift, normalised)": "0.52% (inactive)"},
      {"molecule": "CCCCN(C(=O)c1nn(C)c(=O)c2ccccc12)c1c(N)n(CCC)c(=O)[nH]c1=O", "activity (Tm shift, normalised)": "0.011% (inactive)"},
      {"molecule": "Cn1c(=O)cc(OCC(=O)N2CCN(c3ccccc3F)CC2)c2ccccc21", "activity (Tm shift, normalised)": "44% (active)"},
      {"molecule": "CCC(=O)N1C[C@@H](C)[C@@H](OC)CN(C)C(=O)c2ccc(NC(=O)C3CCCCC3)cc2OC[C@H]1C", "activity (Tm shift, normalised)": "0.107% (inactive)"},
      {"molecule": "COCc1c(N)c(C)nc(Cl)c1C#N", "activity (Tm shift, normalised)": "43% (active)"},
      {"molecule": "C[C@H](CO)N1C[C@H](C)[C@H](CN(C)C(=O)NC2CCCCC2)Oc2c(NC(=O)c3nc4ccccc4s3)cccc2C1=O", "activity (Tm shift, normalised)": "-0.035% (inactive)"},
      {"molecule": "O=C(CSc1nnc(-c2ccncc2)o1)Nc1cccc(Cl)c1", "activity (Tm shift, normalised)": "0.107% (inactive)"},
      {"molecule": "CN1C(=O)CC(c2ccccc2)C1=O", "note": "(configuration not stated)", "activity (Tm shift, normalised)": "0.006% (inactive)"},
      {"molecule": "C/C(=N\\OC(=O)c1ccccc1)c1c(C)nc2cc(C)ccn12", "activity (Tm shift, normalised)": "44.6% (active)"},
      {"molecule": "C[C@H]1CN([C@@H](C)CO)C(=O)Cc2cc(NC(=O)Cc3cn(C)c4ccccc34)ccc2O[C@H]1CN(C)Cc1ccccc1", "activity (Tm shift, normalised)": "1.01% (inactive)"},
      {"molecule": "C[C@H](CO)N1C[C@H](C)[C@@H](CN(C)S(=O)(=O)c2cn(C)cn2)Oc2ccc(N(C)C)cc2CC1=O", "activity (Tm shift, normalised)": "0.089% (inactive)"},
      {"molecule": "Cc1ccc(NC(=O)C(c2ccccc2)N2CCN(C(=O)c3ccco3)CC2)cc1", "note": "(configuration not stated)", "activity (Tm shift, normalised)": "-0.162% (inactive)"},
      {"molecule": "COc1ccc(-n2nnnc2SCC(=O)c2ccc(OC)c(OC)c2)cc1", "activity (Tm shift, normalised)": "-0.381% (inactive)"},
      {"molecule": "O=C(COC(=O)Cn1cnc2ccccc21)Nc1cccc2c1C(=O)c1ccccc1C2=O", "activity (Tm shift, normalised)": "0.059% (inactive)"},
      {"molecule": "Cc1nnc(SC(C(=O)Nc2cc(Cl)cc(Cl)c2)c2ccccc2)[nH]c1=O", "note": "(configuration not stated)", "activity (Tm shift, normalised)": "1.39% (active)"},
      {"molecule": "C[C@@H]1CN([C@H](C)CO)S(=O)(=O)c2ccc(C3=CCCC3)cc2O[C@@H]1CN(C)C(=O)C1CCC1", "activity (Tm shift, normalised)": "0.141% (inactive)"},
      {"molecule": "Cc1ccc(NC(=O)Cn2c(C)csc2=O)cc1", "activity (Tm shift, normalised)": "-0.213% (inactive)"}
    ]}
  ]
}
